Results filed as inconclusive are left out. Active and inactive are the calls of the source. Unless noted, calls come from the whole dose curve; as a rule, active = well fitted curve in the direction sought with a large enough effect in the repeat runs; inconclusive = weak or mixed curves; inactive = no such curve, though single readings can be large; an effect the other way counts as inactive or inconclusive.
Experiments:
[1] = target: Thyrotropin receptor (Homo sapiens) (UniProt P16473); assay: qHTS assay to identify small molecule antagonists of the thyroid stimulating hormone receptor (TSHR) signaling pathway (AID 1259385; calls by dose curve; note: nearly all actives have a fitted effect of over 20% in size)
Outline: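 Antagonist mode: compound-treated TSHR-expressing HEK293 cells were stimulated with 1.5 ng/mL TSH (final) in presence of Ro20-1724 for 30 min at RT. HTRF cAMP detection after 1 h; each compound tested at 15 concentrations, triplicate.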

[2] = qHTS assay to identify small molecule agonists of the estrogen receptor alpha (ER-alpha) signaling pathway in the presence of an antagonist - cell viability counter screen (AID 1259386);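 note: series mostly up to about 92 µM; cells exposed to compounds for 22 h at 37 °C before the viability read; nearly all actives have a fitted effect of over 30% in size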
Outline: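 VM7Luc4E2, stripped-serum pre-culture 5 d; 24hr plating; +ICI-182,780 10.0nM final; cpds 15 conc, 22hr, 37C/5% CO2; CellTiter-Fluor added at 21hr, fluorescence 1hr later.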

[3] = target: Progesterone receptor (Homo sapiens) (UniProt P06401); assay: qHTS assay to identify small molecule agonists of the progesterone receptor (PR) signaling pathway (AID 1346784; calls by dose curve; note: nearly all actives have a fitted effect of over 30% in size)
Outline: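 Cells (PR-UAS-bla HEK 293T, GripTite) were plated in assay medium containing 2% charcoal-stripped FBS and incubated 6 hr. Test compounds in DMSO were added for 16 hr at 37C. FRET substrate was then loaded for 2 hr at room temperature before fluorescence reading.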

[4] = target: Progesterone receptor (Homo sapiens) (UniProt P06401); assay: qHTS assay to identify small molecule antagonists of the progesterone receptor (PR) signaling pathway (AID 1346795; active = well fitted inhibition curve with a large enough effect in the signal ratio in the repeat runs, not every such curve was filed as active; the % refers to the signal ratio)
Outline: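 Antagonist mode: compounds tested against 1 nM (final) promegestone stimulation in HEK293T cells expressing PR-UAS-bla reporter, 16 hr at 37C, 5% CO2; beta-lactamase activity detected via B/G FRET substrate after 2 hr at room temperature.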

[5] = qHTS assay to identify small molecule antagonists of the progesterone receptor (PR) signaling pathway - cell viability counter screen (AID 1346798); note: series mostly up to about 92 µM; nearly all actives have a fitted effect of over 50% in size
Outline: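 Counter screen for cytotoxicity: viability of PR-UAS-bla HEK293T cells was measured with CellTiter-Glo luminescence following 16 hr compound exposure in the presence of R5020.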

[6] = qHTS assay to identify small molecule agonists of the progesterone receptor (PR) signaling pathway - cell viability counter screen (AID 1346799; calls by dose curve; note: nearly all actives have a fitted effect of over 45% in size)
Outline: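 Cells (PR-UAS-bla HEK293T) are plated at 3,000/well in 2% charcoal-stripped FBS medium, rested 6 hr, dosed and incubated 16 hr at 37C. CellTiter-Glo is then added and luminescence measured after 30 min at room temperature.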

[7] = qHTS assay to identify small molecule antagonists of the TGF-beta/Smad signaling pathway - cell viability counter screen (AID 1346824); note: nearly all actives have a fitted effect of over 50% in size
Outline: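 Cytotoxicity counter-screen run in the same wells as the beta-lactamase Smad reporter read: CellTiter-Glo luminescence after 30 min at room temperature. HEK 293T SBE-bla cells had 5 hr compound exposure at 37 C with TGF-beta1 (0.25 ng/mL stock).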

[8] = qHTS assay to identify small molecule agonists of the TGF-beta/Smad signaling pathway (AID 1346859; active = well fitted activation curve with a large enough effect in the signal ratio in the repeat runs, not every such curve was filed as active; the % refers to the signal ratio; note: series mostly up to about 77 µM)
Outline: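 Reporter line: HEK 293T with stably integrated SBE-controlled beta-lactamase. Compound exposure lasts 5 hr at 37 C and 5% CO2; substrate loading follows for 2 hr at room temperature, with emission read at 460 and 530 nm.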

[9] = target: Thyrotropin-releasing hormone receptor (Homo sapiens) (UniProt P34981); assay: qHTS assay to identify small molecule antagonists of the thyrotropin-releasing hormone receptor (TRHR) signaling pathway (AID 1346877; active = well fitted inhibition curve with a large enough effect in the repeat runs, not every such curve was filed as active; note: series mostly up to about 51 µM)
Outline: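 Intracellular calcium fluorescence, read kinetically every second over 3 min, reports TRH-evoked signalling in HEK293 cells carrying TRHR. Test compounds were added 5 min ahead of a 1 nM TRH challenge.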

[10] = qHTS assay to identify small molecule agonists of the TGF-beta/Smad signaling pathway - cell viability counter screen (AID 1346829); note: top concentration of the series differs between compounds; nearly all actives have a fitted effect of over 45% in size
Outline: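 HEK 293T SBE-bla line, 5 hr compound exposure at 37 C, multiplexed CellTiter-Glo viability read by luminescence.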
% is set by controls: 0 for no effect and ±100 for the full control effect.

Chain of Thyrotropin receptor (Homo sapiens) (P16473 whole entry, looked up): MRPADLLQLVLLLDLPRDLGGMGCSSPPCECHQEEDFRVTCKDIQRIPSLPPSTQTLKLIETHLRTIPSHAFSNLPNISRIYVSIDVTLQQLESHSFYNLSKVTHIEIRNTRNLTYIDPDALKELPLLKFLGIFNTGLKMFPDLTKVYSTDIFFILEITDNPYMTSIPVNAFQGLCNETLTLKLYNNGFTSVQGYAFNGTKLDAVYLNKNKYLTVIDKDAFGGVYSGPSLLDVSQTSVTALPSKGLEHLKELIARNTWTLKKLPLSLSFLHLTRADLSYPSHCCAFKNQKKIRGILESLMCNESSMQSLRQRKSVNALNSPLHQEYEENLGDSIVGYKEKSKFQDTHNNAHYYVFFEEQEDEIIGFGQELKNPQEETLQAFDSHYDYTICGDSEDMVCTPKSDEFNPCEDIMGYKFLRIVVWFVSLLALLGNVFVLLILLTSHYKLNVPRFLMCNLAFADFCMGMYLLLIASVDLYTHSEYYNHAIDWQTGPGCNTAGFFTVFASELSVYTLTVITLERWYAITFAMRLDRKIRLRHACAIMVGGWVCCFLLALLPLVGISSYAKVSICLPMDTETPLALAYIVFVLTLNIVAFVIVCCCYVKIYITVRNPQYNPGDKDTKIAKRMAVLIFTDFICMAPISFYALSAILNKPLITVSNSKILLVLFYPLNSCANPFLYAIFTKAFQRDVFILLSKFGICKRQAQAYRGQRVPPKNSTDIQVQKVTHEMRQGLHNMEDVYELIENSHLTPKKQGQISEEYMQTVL
Chain of Progesterone receptor (Homo sapiens) (P06401 whole entry, looked up): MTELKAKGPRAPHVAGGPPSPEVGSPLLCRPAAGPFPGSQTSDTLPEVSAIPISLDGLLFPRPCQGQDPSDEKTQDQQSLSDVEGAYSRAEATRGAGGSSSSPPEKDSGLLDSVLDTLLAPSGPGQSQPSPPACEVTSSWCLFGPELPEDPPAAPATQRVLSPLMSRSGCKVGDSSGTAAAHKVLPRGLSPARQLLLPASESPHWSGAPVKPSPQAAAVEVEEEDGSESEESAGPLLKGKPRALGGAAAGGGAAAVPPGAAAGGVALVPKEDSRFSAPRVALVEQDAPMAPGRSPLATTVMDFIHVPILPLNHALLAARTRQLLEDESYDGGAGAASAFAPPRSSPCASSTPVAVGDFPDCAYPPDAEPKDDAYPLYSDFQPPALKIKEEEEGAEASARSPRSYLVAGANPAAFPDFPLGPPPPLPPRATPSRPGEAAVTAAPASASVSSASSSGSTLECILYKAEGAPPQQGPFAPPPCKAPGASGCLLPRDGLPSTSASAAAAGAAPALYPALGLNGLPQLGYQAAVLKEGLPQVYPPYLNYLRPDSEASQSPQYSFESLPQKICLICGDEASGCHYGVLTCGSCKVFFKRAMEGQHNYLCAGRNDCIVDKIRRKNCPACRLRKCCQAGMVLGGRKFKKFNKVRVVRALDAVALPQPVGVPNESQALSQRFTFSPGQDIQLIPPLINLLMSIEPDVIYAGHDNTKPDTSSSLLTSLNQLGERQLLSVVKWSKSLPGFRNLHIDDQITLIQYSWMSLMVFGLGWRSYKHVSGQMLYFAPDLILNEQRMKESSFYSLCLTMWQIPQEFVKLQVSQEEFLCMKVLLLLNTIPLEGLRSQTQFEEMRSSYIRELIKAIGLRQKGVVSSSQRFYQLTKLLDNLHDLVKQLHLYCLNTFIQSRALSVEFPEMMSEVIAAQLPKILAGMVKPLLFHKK
Chain of Thyrotropin-releasing hormone receptor (Homo sapiens) (P34981 whole entry, looked up): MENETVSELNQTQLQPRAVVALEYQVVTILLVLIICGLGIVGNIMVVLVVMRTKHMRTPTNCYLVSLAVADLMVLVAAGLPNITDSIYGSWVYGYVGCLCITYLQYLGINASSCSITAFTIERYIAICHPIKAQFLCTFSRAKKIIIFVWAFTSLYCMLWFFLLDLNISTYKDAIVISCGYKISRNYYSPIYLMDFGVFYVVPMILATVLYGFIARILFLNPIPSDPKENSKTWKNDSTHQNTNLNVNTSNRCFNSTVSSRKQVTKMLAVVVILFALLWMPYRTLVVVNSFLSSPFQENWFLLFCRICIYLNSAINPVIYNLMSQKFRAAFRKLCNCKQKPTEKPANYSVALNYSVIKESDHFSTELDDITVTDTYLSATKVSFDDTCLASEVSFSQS

CN(C)CCn1nnnc1SCC1=C(C(=O)O)N2C(=O)[C@@H](NC(=O)Cc3csc(N)n3)[C@H]2SC1
inactive: Potency [1] | outcome [2] | Potency [3] | Potency [4] | Potency [5] | Potency [6] | outcome [7] | outcome [8] | outcome [9]

CCCCCCC(CCCCCCCCCCC(=O)OCC(COC(C)=O)OC(C)=O)OC(C)=O (stereo unspecified)
inactive: Potency [1] | outcome [2] | Potency [3] | Potency [4] | Potency [5] | Potency [6] | outcome [7] | outcome [8] | outcome [9]

CC1(C)SC(C)(C)SC(C)(C)S1
inactive: Potency [1] | outcome [2] | Potency [3] | Potency [4] | Potency [5] | Potency [6] | outcome [7] | outcome [8]

CC(C)c1ccc2oc3nc(N)c(C(=O)O)cc3c(=O)c2c1
inactive: Potency [1] | outcome [2] | Potency [3] | Potency [4] | Potency [5] | Potency [6] | outcome [7] | outcome [10] | outcome [9]

CCCc1ccc(N)cc1
inactive: Potency [1] | outcome [2] | Potency [3] | Potency [4] | Potency [5] | Potency [6] | outcome [7] | outcome [8] | outcome [9]

CC(C)=CC(=O)O
inactive: Potency [1] | outcome [2] | Potency [3] | Potency [4] | Potency [5] | Potency [6] | outcome [7] | outcome [8] | outcome [9]

CC1=CC(=O)CCC1
inactive: Potency [1] | outcome [2] | Potency [3] | Potency [4] | Potency [5] | Potency [6] | outcome [7] | outcome [8] | outcome [9]

COC(=O)C1=C(C)NC(C)=C(C(=O)OCC(C)=O)C1c1ccccc1[N+](=O)[O-] (stereo unspecified)
inactive: Potency [1] | outcome [2] | Potency [3] | Potency [4] | Potency [5] | outcome [7] | outcome [8] | outcome [9]

Nc1nc(F)nc2c1ncn2[C@@H]1O[C@H](CO)[C@@H](O)[C@@H]1O
inactive: Potency [1] | outcome [2] | Potency [3] | Potency [4] | Potency [5] | Potency [6] | outcome [8]

NCC[C@H](O)C(=O)N[C@@H]1C[C@H](N)[C@@H](O[C@H]2O[C@H](CN)[C@@H](O)[C@H](O)[C@H]2O)[C@H](O)[C@H]1O[C@H]1O[C@H](CO)[C@@H](O)[C@H](N)[C@H]1O
inactive: activity change, negative = inhibition [1] 0.0742% [at 0.349 µM] | activity change, negative = cytotoxicity [2] 0.765% [at 0.349 µM] | activation [3] 0.26% [at 0.349 µM] | activity change, negative = inhibition [4] 2.43% [at 0.348 µM] | activity change, negative = cytotoxicity [5] 0.454% [at 0.348 µM] | activity change, negative = cytotoxicity [6] 8.45% [at 0.349 µM] | activity change, negative = cytotoxicity [10] -7.72% [at 0.29 µM] | activation [8] 5.03% [at 0.29 µM] | activity, negative = inhibition [9] 2.62% [at 0.194 µM]

OCCN1C[C@H](O)[C@@H](O)[C@H](O)[C@H]1CO
inactive: Potency [1] | outcome [2] | Potency [3] | Potency [4] | Potency [5] | Potency [6] | outcome [10] | outcome [8] | outcome [9]

CC(C)CCCCCCN
inactive: Potency [1] | outcome [2] | Potency [3] | Potency [4] | Potency [5] | Potency [6] | outcome [8] | outcome [9]

CCCCCCC(=O)OCC
inactive: Potency [1] | outcome [2] | Potency [3] | Potency [4] | Potency [5] | Potency [6] | outcome [7] | outcome [10] | outcome [8] | outcome [9]

COC(=O)[C@H]1[C@H]2C[C@@H]3c4[nH]c5cc(OC)ccc5c4CCN3C[C@H]2C[C@@H](OC(=O)COc2ccc(OC)cc2)[C@@H]1OC
inactive: Potency [1] | outcome [2] | Potency [3] | Potency [4] | Potency [5] | Potency [6] | outcome [7] | outcome [10] | outcome [9]

O=S(=O)(c1cccc2cnccc12)N1CCCNCC1
inactive: Potency [1] | outcome [2] | Potency [3] | Potency [5] | Potency [6] | outcome [7] | outcome [10] | outcome [8] | outcome [9]

Cc1cc(C)cc(OCC2CNC(=O)O2)c1 (stereo unspecified)
inactive: Potency [1] | outcome [2] | Potency [3] | Potency [4] | Potency [6] | outcome [10] | outcome [8]

CSc1ccc(C=O)cc1
inactive: Potency [1] | outcome [2] | Potency [3] | Potency [4] | Potency [6] | outcome [7] | outcome [10] | outcome [8]

CCc1cc(S(=O)(=O)O)c2cc(C(C)C)cccc1-2
inactive: Potency [1] | outcome [2] | Potency [3] | Potency [4] | Potency [6] | outcome [7] | outcome [10] | outcome [8] | outcome [9]

C[C@H]1O[C@@H](n2cc(F)c(=O)[nH]c2=O)[C@H](O)[C@@H]1O
inactive: Potency [1] | outcome [2] | Potency [3] | Potency [4] | Potency [5] | outcome [10] | outcome [8] | outcome [9]

O=Cc1ccccc1[N+](=O)[O-]
inactive: Potency [1] | outcome [2] | Potency [3] | Potency [4] | Potency [5] | outcome [10] | outcome [8]

Cc1c(F)cc2c(=O)c(C(=O)O)cn3c2c1CCC3C (stereo unspecified)
inactive: Potency [1] | outcome [2] | Potency [3] | Potency [4] | Potency [6] | outcome [7] | outcome [9]

CCCCC=O
inactive: Potency [1] | outcome [2] | Potency [3] | Potency [4] | Potency [5] | outcome [7] | outcome [8] | outcome [9]

CCCCCCCCCCCCCCC
inactive: Potency [1] | outcome [2] | Potency [3] | Potency [4] | Potency [6] | outcome [7] | outcome [10] | outcome [8] | outcome [9]

CCOC(=O)Nc1ccc2c(c1)N(C(=O)CCN1CCOCC1)c1ccccc1S2
inactive: Potency [1] | outcome [2] | Potency [3] | Potency [5] | Potency [6] | outcome [7] | outcome [10] | outcome [8]

C=CCOCC(O)CS(=O)(=O)O (stereo unspecified)
inactive: Potency [1] | outcome [2] | Potency [3] | Potency [4] | Potency [6] | outcome [7] | outcome [10] | outcome [8] | outcome [9]
